Screens (PubChem)
ClpP mod: qHTS Assay for Activators of ClpP. Potency, µM (highest dose often 57.5 µM), for the others: at the top dose activity change, negative = active. 340,000 compounds, 1.9% hits. ATP-dependent Clp protease proteolytic subunit (Bacillus subtilis (strain 168)), P80244. purified B. subtilis ClpP, FRET peptide cleavage, 20 min; active = well fitted falling curve with a large enough effect; inconclusive = small, poorly fitted or top-dose-only effect; inactive = no such curve, though single readings can be large or run the other way; note: potency is the fitted concentration of half-maximal effect; the source files actives as falling curves though it sought activators and does not explain the sign; nearly all actives have a fitted effect of over 65% in size
Target sequence (P80244 whole entry, looked up): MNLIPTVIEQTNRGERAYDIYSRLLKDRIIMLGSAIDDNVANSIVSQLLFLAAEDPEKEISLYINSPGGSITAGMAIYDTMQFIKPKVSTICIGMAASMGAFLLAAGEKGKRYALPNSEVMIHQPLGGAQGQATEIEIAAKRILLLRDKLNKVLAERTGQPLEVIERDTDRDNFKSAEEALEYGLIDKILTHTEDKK
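Purified B. subtilis ClpP, 10 microg/mL final in Tris/HCl pH8 with KCl, BSA, glycerol and Tween-20, cleaved an Abz/nitrotyrosine-quenched decapeptide. Fluorescence (ex 320, em 430) was read at 0 and 20 min at room temperature. Delta was normalized to 5.8 microM ADEP and DMSO/no-enzyme controls.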
MBNL1-CUG inh: blocks human MBNL1 binding to CUG repeat RNA | Q9NR56 | TR-FRET MBNL1-His/biotin-(CUG)12 binding, 665/545 ratio | Potency, µM (top dose mostly 57.5 µM), without a hit: at the highest dose activity change, negative = inhibition, most hits filed as inhibitors | 280,000 compounds, 0.036% hits; active = well fitted inhibition curve with a large enough effect in the signal ratio, with a control signal flat, not every such curve was filed as active; inconclusive = small, poorly fitted or top-dose-only effect, or effect the other way, or a change in a side signal; inactive = no such curve, though single readings can be large or run the other way; the % refers to the signal ratio; note: potency is the fitted concentration of half-maximal effect; % is set by controls: 0 for no effect and ±100 for the full control effect
Target sequence (Q9NR56 whole entry, looked up): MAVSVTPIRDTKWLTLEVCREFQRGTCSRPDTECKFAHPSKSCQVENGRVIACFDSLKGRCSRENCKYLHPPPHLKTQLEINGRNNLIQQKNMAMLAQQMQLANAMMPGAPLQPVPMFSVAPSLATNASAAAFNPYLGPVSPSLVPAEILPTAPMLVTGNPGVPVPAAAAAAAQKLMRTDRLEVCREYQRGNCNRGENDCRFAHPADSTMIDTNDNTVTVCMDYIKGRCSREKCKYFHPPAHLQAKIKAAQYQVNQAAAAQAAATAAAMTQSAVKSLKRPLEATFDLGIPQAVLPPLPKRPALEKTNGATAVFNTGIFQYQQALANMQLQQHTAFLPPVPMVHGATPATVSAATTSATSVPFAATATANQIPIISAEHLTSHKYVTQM
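His-tagged MBNL1 binding to biotinylated (CUG)12 RNA was measured by TR-FRET using terbium anti-His antibody (0.055 ng/ul final) and streptavidin-XL665 (5 nM final). Compounds were titrated 92 nM to 58 uM; 60 min at room temperature.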
Rango complex inh: prevents formation of the Rango-importin beta complex; AID 540263; 340,000 compounds, 0.031% hits; Rango CFP/YFP FRET sensor + importin beta, 45 min; Potency, µM (top dose mostly 92.2 µM), inactives show at the highest dose inhibition of complex formation; Q14974;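 note: potency is the fitted concentration of half-maximal effect; 0% = DMSO wells and 100% = buffer wells lacking importin beta; nearly all actives have a fitted effect of over 15% in size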
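FRET biosensor (snurportin 1 IBB flanked by EYFP and cerulean), 50 nM, with compound 5 min, then 0.125 microM importin beta in PBS, 1 mM DTT, 0.02% Tween-20, 0.1% BSA. CFP/YFP ratio read after 45 min at room temperature; pre-read flags interference.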
Rango release inh: inhibitors of RanGTP-induced Rango-importin beta complex dissociation; 340,000 compounds, 0.071% hits; Biochemical FRET Rango-importin beta, RanGTP-induced dissociation; AID 540253; O95149+P62826; Potency, µM (top dose mostly 46.1 µM), for inactives: at the top dose activity change, negative = inhibition; note: potency is the fitted concentration of half-maximal effect; % of control where 0% means no effect; nearly all actives have a fitted effect of over 45% in size
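Quantitative HTS using a FRET biosensor: 0.1 uM Rango, 0.25 uM importin beta, 0.6 uM Ran, 2 mM GTP, 0.2 uM RCC1 final, PBS with DTT, Tween-20 and BSA. Post-read taken 45 min after Ran addition.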
CBFb RUNX1 block: blocks binding between human CBF-beta and RUNX1. AlphaScreen CBFb-His/RUNX1-biotin binding, biochemical. Potency, µM (doses to about 59.8 µM), without a hit: top-dose activity, negative = inhibition, actives largely listed as inhibitors. 230,000 tested, under 10 active; active = well fitted curve in the direction sought with a large enough effect; inconclusive = small, poorly fitted or top-dose-only effect, or effect the other way, or another doubt; inactive = no such curve, though single readings can be large or run the other way; note: % of control where 0% means no effect
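CBFb-His/RUNX1-biotin, 30 nM each, preincubated 20 min RT; compound 15 min RT; Ni + streptavidin beads 50 ng each, 90 min RT; AlphaScreen read.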
The depositor's hits bear a star; ? = inconclusive; nt = not tested or not shown; [ ] = another dose, or the depositor's remark. The full list was thinned out, with hits kept by preference. Unless noted, calls come from the whole dose curve.

SMILES	ClpP mod	MBNL1-CUG inh	Rango complex inh	Rango release inh	CBFb RUNX1 block
COc1ccc(S(=O)(=O)n2ccc(-c3cnc(-c4ccccc4)s3)n2)cc1	28.2µM*	12.1%	-0.5%	11.2%	11.8%
COc1ccc(OC)c(CCNc2nc3ccccc3c3nc(-c4cccnc4)nn23)c1	-3.5%	nt	nt	nt	nt
CCOC(=O)N1CCN(C(=O)Nc2ccc3nccnc3c2)CC1	-10.6%	?	?	0.1%	5.1%
CCOC(=O)N1CCN(C(=O)c2cccn3c(=O)c4cc(Br)ccc4nc23)CC1	-0.7%	6.3%	?	-12.9%	4.3%
CCC(=O)Nc1ccc2nc(SCc3ccc(C)cc3)sc2c1	3.9%	nt	nt	nt	nt
CCC1(C)Cc2c(sc3nc(NC)n(C)c(=O)c23)CO1 (stereo unspecified)	14.1µM*	?	2.6%	9.5%	17.2%
COc1ccc(-c2cc(C(F)(F)F)nc(N3CCCCCC3)n2)cc1	22.4µM*	-3.4%	0.0%	24.4%	9.9%
Cc1[nH]nc2c1C(c1ccccc1)C1=C(CC(C)(C)CC1=O)N2 (stereo unspecified)	28.2µM*	-7.9%	-4.2%	-0.6%	-0.2%
Cc1cccc2[nH]c3c(N4CCN(C(=O)c5ccco5)CC4)ncnc3c12	31.6µM*	-5.7%	-0.7%	-13.3%	2.2%
COc1cc2c(cc1OC)-c1cc(N3CCCCCC3)nc(=O)n1CC2	25.1µM*	0.0%	4.3%	-8.3%	13.1%
O=[N+]([O-])c1cc(Cl)ccc1Nc1nc(Nc2ccc(Cl)cc2[N+](=O)[O-])nc(N2CCOCC2)n1	-1.8%	nt	nt	nt	nt
O=C(COc1ccc(F)cc1)NCC(c1ccc(Cl)cc1)N1CCCCC1 (stereo unspecified)	-1.2%	nt	nt	nt	nt
Cc1ccc(SCC(=O)Nc2ccc3oc(-c4ccc(F)cc4)nc3c2)cc1	3.55µM*	nt	nt	nt	nt
COC(=O)c1ccc(Oc2nc3c(c(=O)n(C)c(=O)n3C)n2Cc2ccc(Cl)c(Cl)c2)cc1	-0.1%	nt	nt	nt	nt
CCOC(=O)C1=C(C)NC2=C(C(=O)CCC2)C1c1cccs1 (stereo unspecified)	?	-2.2%	-1.6%	-10.5%	5.7%
O=C(c1cc(COc2ccc(F)cc2Cl)on1)N1CC2C[C@@H]3CC1C[C@H](C2)C3	-2.4%	1.8%	-4.9%	13.9%	nt
CCCCCc1ccc(-c2nnc(N)s2)cc1	nt	0.8%	-0.9%	-2.2%	-1.1%
Cc1cc(C)n2ncc(C(=O)NCc3ccc(Cl)cc3)c2n1	?	-3.1%	2.8%	2.8%	-0.2%
COCn1c(-c2cccc(Br)c2)nc2ccccc21	?	18.8%	0.1%	2.0%	2.3%
COc1ccc2cc(C#N)c(NC(C)C)nc2c1	22.4µM*	2.3%	7.3%	3.6%	21.8%
C=C(C)COc1ccc2c(CC)cc(=O)oc2c1C	12.6µM*	nt	5.9%	5.5%	11.3%
C=CCOc1c(CNc2cccc(C(=O)O)c2)cccc1OCC	31.6µM*	6.5%	-1.9%	-9.1%	-1.0%
CCNC(=O)/C(=C\C=C\c1ccccc1)NC(=O)c1ccc(Br)o1	3.16µM*	6.8%[11.5 µM]	-2.5%	8.7%	6.1%
Cc1ccc(-c2nc3ncccc3o2)cc1NC(=O)COc1ccccc1	31.6µM*	-1.5%	-0.4%	-0.2%	1.0%
CC(C)NC(=O)C1CCN(c2nc3ccccc3nc2C(F)(F)F)CC1	-4.6%	nt	nt	nt	nt
SMILES	ClpP mod	MBNL1-CUG inh	Rango complex inh	Rango release inh	CBFb RUNX1 block
Cc1csc(NC(=O)c2ccccc2O)n1	28.2µM*	-9.6%	-0.4%	5.9%	8.0%
CN1CCc2c(sc(NC(=O)CS(=O)(=O)c3ccccc3)c2C(N)=O)C1	nt	nt	?	23.1µM*	nt
CCOC(=O)c1cc(C#N)c(N2CCN(C)CC2)nc1-c1ccccc1	nt	-14.4%	-1.1%	-7.5%	-3.6%
Cn1c(=O)c2c(n3cnnc13)-c1ccccc1CC21CCCC1	-11.8%	-14.8%	-3.4%	-3.0%	2.5%
CCOC(=O)c1cccc(NS(=O)(=O)c2cc3c(cc2C)NC(=O)CO3)c1	-2.7%	nt	nt	nt	nt
COc1ccc2oc(C(=O)OC(C)C(=O)N(C)c3ccccc3)c(C)c2c1 (stereo unspecified)	22.4µM*	nt	0.4%	3.9%	nt
